In PubChem BioAssay (NCI) one finds growth data, which are given here for 8 molecules.

Structures are written as SMILES. The panel holds about 83,000 compounds, 20% with a hit somewhere; the sample as a whole holds those more often.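 The endpoint reported here, percent growth, reads 100 for growth as untreated, 0 for no net growth and -100 for all cells dead.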 Values without a mark were called inactive. Calls of active or inactive are those of the source. Rule for the calls: active = growth percent below 10; inactive = the rest.

Common to all, as to assay: NCI-60 one-dose screen, 48 h (100 = growth as untreated, 0 = no growth, -100 = all killed)
The test system of assay [1] is NCI-H23 lung. To be noted: 10 µM unless noted.
Assay [2] relates to NCI-H226 lung. Particulars: 10 µM unless noted.
The test system of assay [3] is NCI-H322M lung. Particulars: 10 µM unless noted.
Assay [4] relates to HOP-62 NSCLC. To be noted: 10 µM unless noted.
Assay [5] relates to NCI-H460 lung. To be noted: 10 µM unless noted.
Assay [6] relates to HOP-92 NSCLC. Particulars: 10 µM unless noted.
The test system of assay [7] is NCI-H522 lung. To be noted: 10 µM unless noted.
The test system of assay [8] is A549/ATCC NSCLC. To be noted: 10 µM unless noted.
Assay [9] has as its system 786-0 renal. Particulars: 10 µM unless noted.
Assay [10] deals with COLO 205 colon. To be noted: 10 µM unless noted.
Assay [11] has as its system DU-145 prostate. To be noted: 10 µM unless noted.
Assay [12] deals with K-562 leukemia. To be noted: 10 µM unless noted.
The test system of assay [13] is MALME-3M melanoma. Particulars: 10 µM unless noted.
The subject of assay [14] is MDA-MB-231 breast. Particulars: 10 µM unless noted.
Assay [15] relates to RXF 393 renal. Particulars: 10 µM unless noted.
In assay [16] the test system is SF-268 CNS. Particulars: 10 µM unless noted.
The subject of assay [17] is SF-295 CNS. To be noted: 10 µM unless noted.
For assay [18], the system named is SF-539 CNS. Particulars: 10 µM unless noted.
Assay [19] deals with UACC-257 melanoma. Particulars: 10 µM.
The test system of assay [20] is M14 melanoma. To be noted: 10 µM unless noted.

As to `CCNC(=NCCCN(C)C)N/C(N)=N/c1nc2ccccc2s1`, the growth is 98.7% in [1]; 92.7% in assay [2]; 91.5% in [3]; 82.4% in [4]; 104% in assay [5]; 58.1% in assay [6]. Further, the growth is 99.2% in [7]; 89.8% in assay [8]; 84.6% in assay [9]; 78.7% in [10]; 99.5% in [11]; 65.9% in [12]. Moreover, the growth in assay [13] is 97%; in assay [14] it was 73.6%; in assay [15], 65.4%; in assay [16], 94.8%; in [17] it was 92.4%; in [18] it was 82.9%. In addition, the figures for the growth in assay [19] and in assay [20] were 104% and 97%, respectively.

Consider `Cn1nc(Nc2ccccc2)c(C(=O)NN)c1N`, for which the growth was 100% in assay [1]; 92.5% in assay [2]; 97% in [3]; 99.8% in [4]; 107% in assay [5]; 111% in assay [6]. In addition, the growth in [7] was 96.9%; in assay [8] it was 98.3%; in [9], 109%; in assay [10], 104%; in assay [11], 106%; in assay [12] it was 108%. For the same molecule, the growth in [13] was 90.9%; in assay [14], 93%; in assay [15], 109%; in assay [16], 103%; in assay [17] it was 103%; in assay [18] it was 96%. Besides, in assay [19], the growth was 102%.

Regarding `CN(C)CCn1c2ccc(N)cc2c2nc3ccccc3nc21`, the growth in assay [1] was 28.2%; in [2] it was 34.3%; in assay [3], 34.7%; in assay [4], 31.5%; in [5], 6.26% (active); in assay [6], 47.7%. For the same molecule, the growth in assay [7] was 30.1%; in assay [8], 25.8%; in assay [9], 35.6%; in assay [10] it was 9.4% (active); in [11], 25.3%; in assay [12], 13.7%. Also, the growth was 44.1% in assay [13]; 32.7% in assay [14]; 35.4% in [15]; 43.4% in assay [16]; 32.3% in [17]; 21.3% in assay [18]. The growth in assay [19] was 38.4%; in assay [20] it was 35.9%.

For `O=C(Nc1ccccc1)Nc1nc2ccc([N+](=O)[O-])cc2s1`, the growth was 0.812% (active) in assay [1]; 0.421% (active) in assay [2]; 10% in [3]; 8.52% (active) in assay [4]; 4.82% (active) in assay [5]; -22.2% (active) in assay [6]. Also, the growth in [7] was 3.38% (active); in [8], 8.07% (active); in assay [9], 14.1%; in assay [10], -26.1% (active); in assay [11], 14.7%; in [12], 5.58% (active). The growth in [13] is -10.8% (active); in assay [14], -5.6% (active); in [15] it was -21.6% (active); in [16], 13.4%; in assay [17], 2.83% (active); in [18] it was 9.38% (active). In addition, the growth is -8.53% (active) in assay [19] and 13% in assay [20].

In the case of `CS(=O)(=O)c1ccc(-c2nn(-c3ccccc3)cc2/C=C/C(=O)c2ccc(Br)cc2)cc1`, the growth in assay [1] was 100%; in assay [2], 101%; in assay [3], 95.4%; in assay [4], 105%; in assay [5], 93.9%; in assay [6], 114%. The growth in [7] was 82.6%; in assay [8] it was 96.5%; in assay [9], 91.5%; in assay [10], 113%; in assay [11] it was 100%; in assay [12], 47.3%. In addition, the growth was 71.3% in [13]; 88.3% in [14]; 93.7% in [15]; 99.4% in assay [16]; 104% in [17]; 102% in [18]. Also, the growth in assay [19] is 96.3%.

As to `O=C(Nc1ccc(-c2nc(-c3cccc(O)c3)c(-c3ccnc(Br)c3)[nH]2)cc1)c1ccccc1`, the growth in [1] is 10.5%; in [2] it was 51.4%; in assay [3] it was 37.3%; in [4] it was 2.99% (active); in assay [5] it was 11.1%; in [6], 6.58% (active). The growth in assay [7] was 11.3%; in assay [8], 25.9%; in [9] it was -10.2% (active); in assay [10] it was 21%; in assay [11], 35.5%; in [12], 1.18% (active). Moreover, the growth in [13] is 16.9%; in assay [14], 30.2%; in assay [15] it was -37.1% (active); in [16], 29.2%; in [17], -56.4% (active); in assay [18], 16.6%. Further, the figures for the growth in assay [19] and in [20] were 45.8% and 22.6%, respectively.

As to `Cc1csc(Nc2cccc(Nc3nc(C)cs3)c2)n1`, the growth in assay [1] is 58.4%; in assay [2], 85%; in assay [3], 96.2%; in assay [4], 98.8%; in [5], 76.5%; in assay [6] it was 52.2%. Further, the growth in assay [7] was 73.3%; in assay [8], 88%; in assay [9], 94.5%; in assay [10], 87.2%; in assay [11], 83.8%; in assay [12], 60.1%. Further, the growth in assay [13] was 84.8%; in assay [14], 79.2%; in [15] it was 91%; in assay [16], 85.2%; in [17], 66.2%; in [18], 83.8%. Also, the figures for the growth in assay [19] and in [20] were 89.7% and 86%, respectively.

As for `NC(=O)c1c(NC(=O)c2cccc(C(F)(F)F)c2F)sc2c1CCC(=O)C2`, the growth in assay [1] was 4.57% (active); in assay [2], 24.8%; in assay [3], 98.6%; in assay [4], 58.4%; in assay [5], 10.9%; in assay [6], 13.8%. For the same molecule, the growth in [7] was -11.4% (active); in [8], 64.8%; in assay [9], 30.2%; in assay [10] it was -9.67% (active); in [11], 89.1%; in [12] it was 13.4%. Also, the growth was 19.4% in [13]; 12.9% in [14]; -5.49% (active) in [15]; 21.6% in assay [16]; 40% in [17]; 0.149% (active) in assay [18]. The growth in [19] is 12.9%.
